Screens deposited in PubChem by several laboratories.
Shn3 3UTR inh = Schnurri-3 reporter inhibition in Clone20 osteoblasts; Clone20 osteoblast Shn3 3'UTR firefly luciferase, 24 h; inhibition, % at 12.5 µM; hit rate 0.52% among 360,000; AID 588674;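 active means mean inhibition of at least 75% with every replicate also reaching 75%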;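 further: 0% = median of neutral control wells and 100% = pilot-screen positive control compound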
MITF TRPM1 inh = inhibitors of MITF-driven TRPM1 promoter in melanoma cells | SK-MEL-5 TRPM1 promoter luciferase, 24 h | inhibition, % at 12.5 µM | hit rate 0.83% among 330,000;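 active means mean inhibition across replicates of 60% or more, whatever share of single replicates reaches that level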
CF NFkB block = blocks PAF-induced NF-kB reporter in cystic fibrosis cells; inhibition, % at 5 µM; KKLEB NF-kB-GFP reporter, GFP fluorescence overnight; hit rate 0.86% among 360,000;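 active means at least 50% inhibition at 5 µM, scaled per plate between neutral and stimulator controls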;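 further: PAF is a Pseudomonas aeruginosa culture filtrate used as stimulus; plate controls were PAF-stimulated DMSO wells for no effect and unstimulated DMSO wells for full effect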
HIF-2a inh = HIF-2a inhibition; 786-0 RCC cells HIF-2a reporter, luciferase luminescence, overnight; hit rate 0.72% among 360,000; inhibition, % at 18.8 µM;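 active means inhibition of the luminescence signal of 40% or more relative to plate controls, in a single-dose primary screen at 18.75 µM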
Peg3 prom inh-1 = Peg3 promoter activity inhibition. HeLa PEG-Prom luciferase reporter, luminescence, overnight. inhibition, % at 20 µM. hit rate 1.7% among 360,000. AID 588405;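 active means inhibition of at least 50% at 20 µM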
KKLEB tox = reduces viability of KKLEB cystic fibrosis airway cells | AID 602141 | KKLEB CF airway cells viability, ATPlite luminescence, overnight; hits give low values; cells stimulated with P. aeruginosa culture filtrate | activity change (cytotoxicity), % at 5 µM | hit rate 0.36% among 360,000;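 active means corrected activity change at or below -50% at 5 µM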
Peg3 prom inh-2 = Peg3 promoter inhibition confirmation; hit rate 84% among 1,300; AID 602417; shares compounds with Peg3 prom inh-1; HeLa PEG-Prom luciferase reporter, luminescence, overnight; inhibition, % at 20 µM;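 active means at 20 µM dose, 40% or more inhibition averaged across four replicates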
Numbers without * were called inactive; u = inconclusive; x = not tested or not shown. Rows were chosen to be rich in hits. Some 2.7% of all compounds tested hit in one or more screens of this group.

SMILES | Shn3 3UTR inh | MITF TRPM1 inh | CF NFkB block | HIF-2a inh | Peg3 prom inh-1 | KKLEB tox | Peg3 prom inh-2
CN1CCN(C2CN(Cc3cn(Cc4cccc(C(F)(F)F)c4)nn3)S(=O)(=O)C2)CC1 (centres undefined) | x | x | x | 4 | x | x | x
COc1ccc(N(CC(=O)N2CCOCC2)S(C)(=O)=O)cc1Cl | 8 | 2 | -10 | 6 | 1 | 5 | x
COc1ccc(Cn2c3ccc(OC)cc3c3nc4ccccc4nc32)cc1 | -12 | 0 | -5 | 14 | 16 | -13 | x
COc1cccc(-c2cnc3c(NC=O)cc(-c4cccc(C(=O)N(C)C)c4)cn23)c1 | -26 | x | -37 | 0 | 55* | -8 | 54*
O=S(=O)(c1ccc(Br)cc1)N1CCC2(CC1)OCCO2 | -18 | -3 | -5 | 0 | -7 | 20 | x
CCOC(=O)N1CCN(S(=O)(=O)c2ccc(C(=O)Nc3nnc(C4CC4)o3)cc2)CC1 | -3 | -8 | -9 | 16 | -4 | -5 | x
O/N=C(\c1ccc(Cl)cc1Cl)c1ncc(C(F)(F)F)cc1Cl | 51 | -7 | 2 | 16 | 57* | 6 | 47*
CCCn1nc(C(=O)Nc2nc(-c3ccccn3)cs2)c2ccccc2c1=O | 60 | 44 | -20 | -6 | 70* | 1 | 62*
Cc1ccc(-c2nc(-c3ccccn3)no2)cc1Cl | 70 | 83* | -6 | 77* | 93* | -67* | 72*
c1cncc(-c2nc(NCC3COc4ccccc4O3)c3ccccc3n2)c1 (centres undefined) | 18 | -32 | -14 | 14 | 58* | 0 | 68*
CC(C)CC(N)c1csc(Nc2ccc(C(=O)N(C)Cc3ccccc3)cn2)n1 (centres undefined) | 35 | x | 17 | 11 | 60* | -8 | 85*
CCOc1ccc(/C=N/NC(=O)c2nnn(-c3nonc3N)c2COc2ccc(F)cc2)cc1 | 17 | -3 | -36 | 15 | 54* | 7 | 25
Cc1onc(-c2c(F)cccc2Cl)c1C(=O)Nc1ccc(S(=O)(=O)N2CCOCC2)cc1 | -16 | 2 | -7 | 11 | 11 | -6 | x
CC(C)NC(=O)NC(=O)COC(=O)c1c2c(nc3ccccc13)CCC2 | 66 | 23 | 18 | 16 | 92* | 1 | 86*
Nc1cccc2nc3ccccc3cc12 | -59 | 85* | -89 | 5 | 95* | -8 | 99*
CC(=O)c1cc(F)ccc1OCC(=O)Nc1ccc2c(c1)OCO2 | -128 | -87 | -10 | -233 | -351 | -13 | x
Cc1cccc(NC(=O)CNC(=O)CSc2ncccn2)c1C | -48 | 2 | 13 | 2 | 1 | -5 | x
CCOC(=O)c1ccc(Nc2ncnc3ccc(C)cc23)cc1 | 27 | 5 | 31 | 23 | -6 | -3 | x
Cc1ccc(-n2nc3c(N4CCC(C(=O)NCCc5cccs5)CC4)nnc(C)c3c2C)cc1 | 53 | 89* | 33 | 8 | 60* | -14 | 37
CCOC(=O)C1=C[C@@H](C(C)(C)C)N(S(=O)(=O)c2ccc(C)cc2)[C@H]1c1ccc(F)cc1 | 60 | x | 15 | -7 | 13 | -4 | x
CSc1nnc(NC(=O)c2ccc3c(c2)OCO3)s1 | 54 | 41 | -8 | -13 | 52* | 0 | 15
O=C(CN1CCN(S(=O)(=O)c2ccc3c(c2)OCCO3)CC1)Nc1cccc(F)c1 | 11 | 4 | 12 | 9 | 22 | 0 | x
CN(C)CCNC(=O)c1sc2nc(-c3ccccc3)cc(C(F)(F)F)c2c1N | 2 | 8 | -8 | -5 | 61* | -2 | 70*
Cc1cc(=O)oc2cc(O)cc(O)c12 | -9 | -4 | -9 | 5 | -3 | -10 | x
CN1Cc2c(N3CCOCC3)nc3sc(C(=O)c4ccc(Br)cc4)c(N)c3c2CC1(C)C | x | x | -5 | -7 | 80* | -14 | 97*
COc1ccc(NC(=O)c2cc3ccccc3oc2=O)cc1 | 37 | x | -26 | -2 | 55* | -20 | 34
CC1=NN(c2ccccc2)C(=O)/C1=C/C=C/c1ccccc1 | u | 69* | 40 | 68* | 113* | 11 | 22
